Experimental data reported in PubChem BioAssay AID1159580 (chemical genetic matrix, 2015).
The whole screen tested about 5,500 compounds, of which about 2,000 (36%) were called active. Not shown: some 18% with an inconclusive outcome. Cut-off read from the data, not from the text of the source: active = normalized growth mostly below about 0.91 (no sharp cut-off); inconclusive = no clear call, values can overlap the other calls; inactive = mostly above about 0.92. This is one part of the list.

Assay: chemical genetic growth profiling, strain panel (AID 1159580);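 note: tested at 20 µM; growth read once vehicle control cultures reached saturation at 30 °C; 1 = growth at the plate median or of vehicle wells; lower values mean less growth of the strain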
Conditions: growth OD

Measured: normalized growth

Cc1cc(=O)n2c(-c3ccc(Cl)cc3)csc2n1
active: S. cerevisiae deletion strains, locus YML094W, strain GIM5, active compounds read low 0.864
inactive: S. cerevisiae deletion strains, locus YAL013W, strain DEP1, active compounds read low 0.975 | S. cerevisiae deletion strains, locus YBR229C, strain ROT2, active compounds read low 0.954 | S. cerevisiae deletion strains, locus YCL061C, strain MRC1, active compounds read low 0.951 | S. cerevisiae deletion strains, locus YDL101C, strain DUN1, active compounds read low 0.936 | S. cerevisiae deletion strains, locus YDR150W, strain NUM1, active compounds read low 0.976 | S. cerevisiae deletion strains, locus YEL061C, strain CIN8, active compounds read low 0.931 | S. cerevisiae deletion strains, locus YGR078C, strain PAC10, active compounds read low 0.96 | S. cerevisiae deletion strains, locus YHR030C, strain SLT2, active compounds read low 0.712 | S. cerevisiae deletion strains, locus YHR087W, strain rtc3, active compounds read low 0.927 | S. cerevisiae deletion strains, locus YJL187C, strain SWE1, active compounds read low 0.965 | S. cerevisiae deletion strains, locus YJR043C, strain POL32, active compounds read low 0.982 | S. cerevisiae deletion strains, locus YJR075W, strain HOC1, active compounds read low 0.956 | S. cerevisiae deletion strains, locus YLR039C, strain RIC1, active compounds read low 0.892 | S. cerevisiae deletion strains, locus YLR058C, strain SHM2 (second series), active compounds read low 0.956 | S. cerevisiae deletion strains, locus YLR085C, strain ARP6, active compounds read low 0.826 | S. cerevisiae deletion strains, locus YLR262C, strain YPT6, active compounds read low 0.916 | S. cerevisiae deletion strains, locus YMR219W, strain ESC1, active compounds read low 0.96 | S. cerevisiae deletion strains, locus YMR263W, strain SAP30, active compounds read low 0.987 | S. cerevisiae deletion strains, locus YNL128W, strain TEP1, active compounds read low 0.972 | S. cerevisiae deletion strains, locus YNL153C, strain GIM3, active compounds read low 0.973 | S. cerevisiae deletion strains, locus YNL298W, strain CLA4 (second series), active compounds read low 0.947 | S. cerevisiae deletion strains, locus YNL322C, strain KRE1, active compounds read low 0.976 | S. cerevisiae deletion strains, locus YNR030W, strain Alg12, active compounds read low 0.943 | S. cerevisiae deletion strains, locus YPL055C, strain LGE1, active compounds read low 0.963 | S. cerevisiae deletion strains, locus YPL241C, strain CIN2, active compounds read low 0.941 | S. cerevisiae deletion strains, locus YPR135W, strain CTF4, active compounds read low 0.764 | S. cerevisiae strains, strain wild type, active compounds read low 0.96
